Calls of active or inactive are those of the source.
Legend:
Albumin (Bos taurus) = Albumin (Bos taurus) (UniProt P02769); assay: bovine serum albumin binders on microarray, profiling panel, artefact control for SMM control protein annotation, biochemical, small-molecule microarray, Alexa647 label, 635/667 nm fluorescence (AID 1118); conditions: BSA-A647 binding, fluorescence 635 nm, higher = more signal;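 also: score merges 667 nm emission intensity and signal-to-noise per printed compound spot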
[1] = small-molecule microarray binders of probe aXIP, primary screen, biochemical, NeuroSMM set, 635/667 nm fluorescence (AID 1119); conditions: higher = more signal, called active from +8 up or from −8 down;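 also: probe is the protein aXip251-270 applied at 1 µg/mL to compound-printed slides; binding of probe to printed compounds measured as 667 nm fluorescence plus signal to noise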
[2] = small-molecule binders of probe aNOTCH3, primary screen, biochemical, small-molecule microarray, 635/667 nm fluorescence (AID 1120); conditions: higher = more signal;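 also: probe is a biotin-tagged antibody raised against NOTCH3 rather than NOTCH3 protein; score merges spot fluorescence near 667 nm with spot signal to noise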
[3] = small-molecule binders of probe aNOTCH2, primary screen, biochemical, small-molecule microarray, 635/667 nm fluorescence (AID 1121); conditions: higher = more signal;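 also: score merges feature fluorescence read at 667 nm with its signal to noise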
[4] = target: Carbonic anhydrase 2 (Homo sapiens) (UniProt P00918); assay: CAII small-molecule binders, profiling panel, biochemical, small-molecule microarray, Alexa647-labelled CAII (AID 1122); conditions: CAII-A647 binding fluorescence, higher = more signal
[5] = COS7 lysate on small-molecule microarray, probe aHis, 635 nm (AID 1123); conditions: COS7 cell lysate, fluorescence, higher = more signal;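 also: z-score combines 667nm fluorescence intensity with signal-to-noise per printed compound spot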
[6] = compound binding in COS7 lysate, probe aLAP1, primary screen, cell lysate, small-molecule microarray (AID 1124); conditions: probe aLAP1, fluorescence, higher = more signal;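 also: lysate comes from COS7 cells expressing LAP1 and is applied at 0.3 µg/mL; score merges spot fluorescence near 667 nm with signal-to-noise over triplicate slides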
Sam68 (KHDRBS1) = assay: Sam68 small-molecule binders, primary screen, biochemical, small-molecule microarray, 635 nm fluorescence (AID 1125); conditions: small-molecule microarray binding, higher = more signal;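 also: score merges 667 nm channel intensity with signal to noise over triplicate slides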
[7] = system: Chordin-like protein 2 (CHRDL2); assay: CHRDL2 small-molecule binders, primary screen, biochemical, small-molecule microarray, 635 nm fluorescence (AID 1126); conditions: small-molecule microarray binding, fluorescence 635 nm; higher = more signal;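 also: printed compound slides probed with Chrdl2 protein at 4 µg/mL for 1 h at 4 C; score merges 667 nm emission intensity with signal to noise over three replicate slides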
[8] = target: Concanavalin-A (Canavalia ensiformis) (UniProt P02866); assay: ConA small-molecule binders, primary screen, artefact control for SMM control protein annotation, biochemical, small-molecule microarray, Alexa647 label, 635 nm (AID 1127); conditions: ConA-A647 binding fluorescence, higher = more signal;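 also: z combines 667 nm emission intensity with signal-to-noise across three replicate slides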
[9] = anti-His antibody binders, primary screen, artefact control for SMM control protein annotation, biochemical, small-molecule microarray, 635 nm fluorescence (AID 1128); conditions: anti-His Alexa647 antibody binding, higher = more signal;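 also: score merges feature fluorescence with signal-to-noise for each printed compound spot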
[10] = system: Human papillomavirus type 1a E7 protein (residues 1-88); assay: HPV1a E7 small-molecule binders, primary screen, biochemical, small-molecule microarray, residues 1-88, 635 nm (AID 1129); conditions: small-molecule microarray binding, fluorescence 635 nm; higher = more signal
[11] = target: Focal adhesion kinase 1 (Homo sapiens) (UniProt Q05397); assay: small-molecule microarray binders of FAK, primary screen, biochemical, 635/667 nm fluorescence, BSA, DTT (AID 1130); conditions: PTK2 binding, 635 nm fluorescence, higher = more signal;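 also: composite of spot emission at 667 nm and signal to noise over triplicate slides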
[12] = system: Fibrinogen (Alexa647-labelled); assay: fibrinogen binders on compound microarrays, profiling panel, artefact control for SMM control-protein annotation, biochemical, small-molecule microarray, 635/667 nm fluorescence (AID 1131); conditions: fibrinogen-A647 binding fluorescence, higher = more signal;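 also: z-score merges 667 nm fluorescence with per-spot signal-to-noise over triplicate slides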
[13] = target: Follistatin (Homo sapiens) (UniProt P19883); assay: follistatin binders on small-molecule microarrays, primary screen, biochemical, small-molecule microarray, 635/667 nm fluorescence (AID 1132); conditions: FST binding, 635 nm fluorescence, higher = more signal
[14] = target: Fibroblast growth factor 2 (Homo sapiens) (UniProt P09038); assay: FGF2 binders on small-molecule microarrays, primary screen, biochemical, small-molecule microarray, 635/667 nm fluorescence (AID 1133); conditions: small-molecule microarray binding, FGF2, fluorescence 635/667; higher = more signal
[15] = mitochondrial membrane potential change in A549 cells, profiling panel, cell-based, JC-1 fluorescence, basal, 24 h, 100 nL (AID 1138); conditions: higher = more signal;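 also: A549 lung adenocarcinoma cells under basal conditions with no added stimulus; test concentration not given here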
Lefty1 = Lefty1 binders on small-molecule microarrays, primary screen, biochemical, small-molecule microarray, 635/667 nm fluorescence (AID 1139); conditions: small-molecule microarray binding, fluorescence 635/667; higher = more signal
[16] = system: wheat germ agglutinin (Triticum aestivum), Alexa647-labelled; assay: wheat germ agglutinin binders on compound microarrays, profiling panel, artefact control for SMM control-protein annotation, biochemical, small-molecule microarray, 635/667 nm fluorescence (AID 1140); conditions: WGA-A647 binding, 635 nm fluorescence, higher = more signal;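 also: score merges 667 nm feature emission with signal to noise over triplicate slides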
[17] = target: Luciferin 4-monooxygenase (Photinus pyralis) (UniProt P08659); assay: firefly luciferase enzyme inhibitors, primary screen, biochemical, luminescence, purified enzyme, 2006 set (AID 1141); conditions: SteadyGlo luminescence, 30 min, higher = more signal, called active from +8 up or from −8 down;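 also: cell-free assay with purified firefly luciferase at 100 ng per well in PBS; test concentration not given here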
Sequence of Luciferin 4-monooxygenase (Photinus pyralis) (P08659 whole entry, looked up): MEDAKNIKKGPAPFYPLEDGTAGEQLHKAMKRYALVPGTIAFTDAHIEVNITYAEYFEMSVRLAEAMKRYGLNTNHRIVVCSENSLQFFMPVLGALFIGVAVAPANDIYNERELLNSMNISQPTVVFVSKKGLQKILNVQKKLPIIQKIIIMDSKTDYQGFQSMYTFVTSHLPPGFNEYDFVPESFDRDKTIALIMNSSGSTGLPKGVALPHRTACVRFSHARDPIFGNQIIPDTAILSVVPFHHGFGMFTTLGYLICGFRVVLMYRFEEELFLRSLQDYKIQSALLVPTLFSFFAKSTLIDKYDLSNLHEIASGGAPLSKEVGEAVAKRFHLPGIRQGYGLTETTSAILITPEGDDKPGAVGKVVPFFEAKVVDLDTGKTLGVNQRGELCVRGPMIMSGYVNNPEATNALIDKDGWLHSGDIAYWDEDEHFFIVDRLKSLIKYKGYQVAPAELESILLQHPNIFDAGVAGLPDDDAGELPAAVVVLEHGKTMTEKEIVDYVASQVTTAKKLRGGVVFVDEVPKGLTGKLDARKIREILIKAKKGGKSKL

Sequence of Albumin (Bos taurus) (P02769 whole entry, looked up): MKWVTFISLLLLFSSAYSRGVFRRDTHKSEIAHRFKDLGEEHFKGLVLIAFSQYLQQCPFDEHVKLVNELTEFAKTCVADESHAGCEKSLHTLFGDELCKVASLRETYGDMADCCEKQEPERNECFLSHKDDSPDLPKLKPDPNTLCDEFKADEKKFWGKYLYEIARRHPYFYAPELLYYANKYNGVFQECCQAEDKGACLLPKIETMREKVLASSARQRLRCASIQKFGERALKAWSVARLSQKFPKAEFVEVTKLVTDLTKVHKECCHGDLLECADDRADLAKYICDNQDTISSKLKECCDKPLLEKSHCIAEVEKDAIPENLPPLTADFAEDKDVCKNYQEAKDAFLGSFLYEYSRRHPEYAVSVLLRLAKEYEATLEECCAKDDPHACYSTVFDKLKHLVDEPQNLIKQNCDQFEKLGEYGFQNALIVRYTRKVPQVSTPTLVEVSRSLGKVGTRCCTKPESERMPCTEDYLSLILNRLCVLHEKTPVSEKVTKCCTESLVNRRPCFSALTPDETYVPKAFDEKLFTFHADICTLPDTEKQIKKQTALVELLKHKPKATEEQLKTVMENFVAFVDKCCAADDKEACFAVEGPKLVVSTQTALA
Sequence of Follistatin (Homo sapiens) (P19883 whole entry, looked up): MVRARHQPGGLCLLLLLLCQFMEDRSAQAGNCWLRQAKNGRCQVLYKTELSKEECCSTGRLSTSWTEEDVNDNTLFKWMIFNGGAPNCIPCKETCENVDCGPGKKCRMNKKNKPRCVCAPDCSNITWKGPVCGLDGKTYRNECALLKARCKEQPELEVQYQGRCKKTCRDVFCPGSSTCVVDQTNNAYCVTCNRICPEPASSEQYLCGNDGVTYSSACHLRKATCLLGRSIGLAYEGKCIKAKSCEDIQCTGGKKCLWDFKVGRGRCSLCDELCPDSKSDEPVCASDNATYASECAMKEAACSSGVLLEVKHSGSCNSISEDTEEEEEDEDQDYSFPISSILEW
Sequence of Fibroblast growth factor 2 (Homo sapiens) (P09038 whole entry, looked up): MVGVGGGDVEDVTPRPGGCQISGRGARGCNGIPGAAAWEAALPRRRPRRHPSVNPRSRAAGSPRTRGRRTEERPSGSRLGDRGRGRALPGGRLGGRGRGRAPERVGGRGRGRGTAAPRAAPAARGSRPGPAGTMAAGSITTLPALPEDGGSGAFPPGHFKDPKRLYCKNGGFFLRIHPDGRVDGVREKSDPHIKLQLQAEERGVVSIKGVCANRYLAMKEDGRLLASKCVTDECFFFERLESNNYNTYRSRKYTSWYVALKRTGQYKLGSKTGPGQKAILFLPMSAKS
Sequence of Concanavalin-A (Canavalia ensiformis) (P02866 whole entry, looked up): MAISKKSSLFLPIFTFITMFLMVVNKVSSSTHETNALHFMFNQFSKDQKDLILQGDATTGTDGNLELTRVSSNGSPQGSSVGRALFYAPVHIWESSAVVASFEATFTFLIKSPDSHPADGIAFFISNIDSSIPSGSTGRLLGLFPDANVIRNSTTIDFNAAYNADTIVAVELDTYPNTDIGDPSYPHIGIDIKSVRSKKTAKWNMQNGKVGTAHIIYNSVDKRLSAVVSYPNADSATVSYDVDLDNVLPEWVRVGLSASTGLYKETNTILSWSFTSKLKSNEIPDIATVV
Sequence of Focal adhesion kinase 1 (Homo sapiens) (Q05397 whole entry, looked up): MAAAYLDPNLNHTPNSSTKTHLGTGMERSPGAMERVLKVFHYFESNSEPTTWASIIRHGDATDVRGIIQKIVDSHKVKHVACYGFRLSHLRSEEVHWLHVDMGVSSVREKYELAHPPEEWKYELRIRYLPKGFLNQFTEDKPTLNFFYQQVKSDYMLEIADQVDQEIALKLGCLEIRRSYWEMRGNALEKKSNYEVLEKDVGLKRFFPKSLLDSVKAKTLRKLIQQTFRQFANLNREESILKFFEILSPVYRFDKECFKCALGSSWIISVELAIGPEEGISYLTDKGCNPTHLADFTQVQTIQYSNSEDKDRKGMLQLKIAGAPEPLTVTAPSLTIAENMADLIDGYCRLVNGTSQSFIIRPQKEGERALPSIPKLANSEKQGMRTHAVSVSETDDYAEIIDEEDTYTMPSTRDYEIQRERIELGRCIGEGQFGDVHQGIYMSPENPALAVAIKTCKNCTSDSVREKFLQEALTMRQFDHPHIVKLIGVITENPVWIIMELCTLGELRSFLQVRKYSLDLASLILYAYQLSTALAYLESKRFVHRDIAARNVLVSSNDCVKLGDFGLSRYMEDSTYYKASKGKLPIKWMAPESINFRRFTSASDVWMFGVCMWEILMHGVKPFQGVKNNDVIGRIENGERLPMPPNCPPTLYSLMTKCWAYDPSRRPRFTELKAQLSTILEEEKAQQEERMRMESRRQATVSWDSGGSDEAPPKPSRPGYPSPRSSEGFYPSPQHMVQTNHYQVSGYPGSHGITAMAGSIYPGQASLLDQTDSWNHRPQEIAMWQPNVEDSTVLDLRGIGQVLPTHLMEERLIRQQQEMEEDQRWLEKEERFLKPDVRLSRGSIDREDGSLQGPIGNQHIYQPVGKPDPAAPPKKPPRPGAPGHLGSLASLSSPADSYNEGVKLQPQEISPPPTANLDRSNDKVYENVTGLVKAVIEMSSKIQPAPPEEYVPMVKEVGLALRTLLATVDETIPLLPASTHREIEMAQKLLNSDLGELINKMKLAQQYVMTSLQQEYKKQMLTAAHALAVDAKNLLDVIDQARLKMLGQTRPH

Row | Structure (SMILES) | composite z-score (Albumin (Bos taurus)) | composite Z-score [1] | composite z-score [2] | composite z-score [3] | composite z-score [4] | composite z-score [5] | composite z-score [6] | composite z-score (Sam68 (KHDRBS1)) | composite z-score [7] | composite z-score [8] | composite z-score [9] | composite z-score [10] | composite z-score [11] | composite z-score [12] | composite z-score [13] | composite z-score [14] | z-score [15] | composite z-score (Lefty1) | composite z-score [16] | z-score [17]
1 | O=C1O[C@H](c2ccccc2)[C@H](c2ccccc2)N2[C@H]1[C@@H](C(=O)O)[C@]1(C(=O)Nc3ccc(C#CCCO)cc31)[C@H]2c1ccc(OCCO)cc1 | 0.316 | 0.0388 (inactive) | 0.0026 | 0.015 | 0.596 | 2.2 | 1.38 | 1.08 | 1.11 | 0.891 | 2.27 | 1.22 | 0.146 | 0.974 | 1.22 | 1.16 | 0.747 | 0.0897 | 1.17 | -3.11 (inactive)
2 | [N-]=[N+]=Nc1ccccc1[C@@H]1OC(c2ccc(OCCCO)cc2)=N[C@]1(Cc1ccccc1)C(=O)NCCN1CCOCC1 | 0.981 | 0.0561 (inactive) | 0.156 | -0.0482 | 0.607 | 2.86 | 0.946 | 0.96 | -0.377 | 0.355 | 0.598 | 1.28 | 0.15 | 0.993 | 0.675 | -0.155 | -0.225 | 0.278 | 0.399 | -5.81 (inactive)
3 | Cc1ccc(S[C@]2(C(=O)NC(C)C)CC(=O)N(C3CCCCC3)[C@@H]2c2ccc(CO)cc2I)cc1 | 0.529 | 0.339 (inactive) | 0.0488 | -0.0727 | 0.645 | 2.6 | 0.487 | 1.28 | -0.325 | 1.11 | 0.362 | 1.11 | 0.414 | 0.703 | 1.21 | 0.396 | 1.04 | 0.964 | 0.0189 | 0.571 (inactive)
4 | Cc1ccc(N2C(=O)c3ccccc3[C@](C)(C(=O)NCCCN(C)C)[C@@H]2c2ccc(CO)cc2)nc1 | 0.656 | -0.392 (inactive) | -0.0984 | -0.13 | 0.281 | 0.93 | -0.728 | 0.276 | -1.19 | 0.0368 | -0.479 | -0.254 | 0.304 | -0.18 | 0.351 | -1.21 | 0.361 | -0.28 | -0.0926 | -0.156 (inactive)
5 | COC(=O)[C@@]1(Cc2ccccc2)[C@H]2c3cc(C(=O)N(C)C)n(Cc4ccc(S(C)(=O)=O)cc4)c3C[C@H]2CN1C(=O)c1ccccc1 | 1.13 | -0.368 (inactive) | 0.364 | 0.199 | 0.647 | 2.9 | 0.722 | 0.296 | -0.755 | 1.08 | 3.21 | 0.884 | 1.31 | 0.989 | -0.0741 | -0.277 | -0.699 | -0.367 | 1.13 | 1.6 (inactive)
6 | C[N+](C)(C)CCCCNC(=O)[C@H]1C[C@H]2C(=O)N[C@@H](Cc3ccccc3)C(=O)N2[C@H]1c1cccc(OCCO)c1 | -1.43 | 0.466 (inactive) | 0.0401 | -0.1 | 0.542 | 1.71 | 1.3 | 0.669 | 1.5 | 1.1 | 2.93 | 0.566 | 0.193 | 0.578 | 1.48 | 1.87 | -0.243 | 1.69 | -0.4 | -0.598 (inactive)
